From PubChem BioAssay
The source made the active and inactive calls.

How the values were obtained:
[1] = binders of probe aFSTL3 on microarray, primary screen, stem cell growth factor project, biochemical, small-molecule microarray, fluorescence 635/667 (AID 1064); settings: higher = more signal;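 further: measures binding of the biotinylated anti-FSTL3 antibody to printed compounds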
[2] = binders from COS7 lysate, DM2A8 probe, primary screen, torsin A project, cell lysate, small-molecule microarray, fluorescence 635/667 (AID 1065); settings: higher = more signal, COS7 lysate expressing mutant human TOR1A
[3] = binders of probe aFGF2 on microarray, primary screen, stem cell growth factor project, biochemical, small-molecule microarray, fluorescence 635/667 (AID 1067); settings: higher = more signal;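 further: measures binding of biotinylated aFGF2 protein to printed compounds on slides; z-score merges feature fluorescence and signal-to-noise across triplicate slides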
[4] = binders of probe aFGF10 on microarray, primary screen, stem cell growth factor project, biochemical, small-molecule microarray, fluorescence 635/667 (AID 1071); settings: higher = more signal;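 further: score merges 667 nm spot intensity and signal to noise from triplicate slides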
[5] = biological target: Neurogenic locus notch homolog protein 2 (Homo sapiens) (UniProt Q04721); test: Notch2 binders on small-molecule microarrays, primary screen, biochemical, small-molecule microarray, 635 nm fluorescence, stem cell growth factors (AID 1073); settings: Notch2 binding, higher = more signal
Neurogenic locus notch homolog protein 2 (Homo sapiens), sequence (Q04721 whole entry, looked up, canonical isoform): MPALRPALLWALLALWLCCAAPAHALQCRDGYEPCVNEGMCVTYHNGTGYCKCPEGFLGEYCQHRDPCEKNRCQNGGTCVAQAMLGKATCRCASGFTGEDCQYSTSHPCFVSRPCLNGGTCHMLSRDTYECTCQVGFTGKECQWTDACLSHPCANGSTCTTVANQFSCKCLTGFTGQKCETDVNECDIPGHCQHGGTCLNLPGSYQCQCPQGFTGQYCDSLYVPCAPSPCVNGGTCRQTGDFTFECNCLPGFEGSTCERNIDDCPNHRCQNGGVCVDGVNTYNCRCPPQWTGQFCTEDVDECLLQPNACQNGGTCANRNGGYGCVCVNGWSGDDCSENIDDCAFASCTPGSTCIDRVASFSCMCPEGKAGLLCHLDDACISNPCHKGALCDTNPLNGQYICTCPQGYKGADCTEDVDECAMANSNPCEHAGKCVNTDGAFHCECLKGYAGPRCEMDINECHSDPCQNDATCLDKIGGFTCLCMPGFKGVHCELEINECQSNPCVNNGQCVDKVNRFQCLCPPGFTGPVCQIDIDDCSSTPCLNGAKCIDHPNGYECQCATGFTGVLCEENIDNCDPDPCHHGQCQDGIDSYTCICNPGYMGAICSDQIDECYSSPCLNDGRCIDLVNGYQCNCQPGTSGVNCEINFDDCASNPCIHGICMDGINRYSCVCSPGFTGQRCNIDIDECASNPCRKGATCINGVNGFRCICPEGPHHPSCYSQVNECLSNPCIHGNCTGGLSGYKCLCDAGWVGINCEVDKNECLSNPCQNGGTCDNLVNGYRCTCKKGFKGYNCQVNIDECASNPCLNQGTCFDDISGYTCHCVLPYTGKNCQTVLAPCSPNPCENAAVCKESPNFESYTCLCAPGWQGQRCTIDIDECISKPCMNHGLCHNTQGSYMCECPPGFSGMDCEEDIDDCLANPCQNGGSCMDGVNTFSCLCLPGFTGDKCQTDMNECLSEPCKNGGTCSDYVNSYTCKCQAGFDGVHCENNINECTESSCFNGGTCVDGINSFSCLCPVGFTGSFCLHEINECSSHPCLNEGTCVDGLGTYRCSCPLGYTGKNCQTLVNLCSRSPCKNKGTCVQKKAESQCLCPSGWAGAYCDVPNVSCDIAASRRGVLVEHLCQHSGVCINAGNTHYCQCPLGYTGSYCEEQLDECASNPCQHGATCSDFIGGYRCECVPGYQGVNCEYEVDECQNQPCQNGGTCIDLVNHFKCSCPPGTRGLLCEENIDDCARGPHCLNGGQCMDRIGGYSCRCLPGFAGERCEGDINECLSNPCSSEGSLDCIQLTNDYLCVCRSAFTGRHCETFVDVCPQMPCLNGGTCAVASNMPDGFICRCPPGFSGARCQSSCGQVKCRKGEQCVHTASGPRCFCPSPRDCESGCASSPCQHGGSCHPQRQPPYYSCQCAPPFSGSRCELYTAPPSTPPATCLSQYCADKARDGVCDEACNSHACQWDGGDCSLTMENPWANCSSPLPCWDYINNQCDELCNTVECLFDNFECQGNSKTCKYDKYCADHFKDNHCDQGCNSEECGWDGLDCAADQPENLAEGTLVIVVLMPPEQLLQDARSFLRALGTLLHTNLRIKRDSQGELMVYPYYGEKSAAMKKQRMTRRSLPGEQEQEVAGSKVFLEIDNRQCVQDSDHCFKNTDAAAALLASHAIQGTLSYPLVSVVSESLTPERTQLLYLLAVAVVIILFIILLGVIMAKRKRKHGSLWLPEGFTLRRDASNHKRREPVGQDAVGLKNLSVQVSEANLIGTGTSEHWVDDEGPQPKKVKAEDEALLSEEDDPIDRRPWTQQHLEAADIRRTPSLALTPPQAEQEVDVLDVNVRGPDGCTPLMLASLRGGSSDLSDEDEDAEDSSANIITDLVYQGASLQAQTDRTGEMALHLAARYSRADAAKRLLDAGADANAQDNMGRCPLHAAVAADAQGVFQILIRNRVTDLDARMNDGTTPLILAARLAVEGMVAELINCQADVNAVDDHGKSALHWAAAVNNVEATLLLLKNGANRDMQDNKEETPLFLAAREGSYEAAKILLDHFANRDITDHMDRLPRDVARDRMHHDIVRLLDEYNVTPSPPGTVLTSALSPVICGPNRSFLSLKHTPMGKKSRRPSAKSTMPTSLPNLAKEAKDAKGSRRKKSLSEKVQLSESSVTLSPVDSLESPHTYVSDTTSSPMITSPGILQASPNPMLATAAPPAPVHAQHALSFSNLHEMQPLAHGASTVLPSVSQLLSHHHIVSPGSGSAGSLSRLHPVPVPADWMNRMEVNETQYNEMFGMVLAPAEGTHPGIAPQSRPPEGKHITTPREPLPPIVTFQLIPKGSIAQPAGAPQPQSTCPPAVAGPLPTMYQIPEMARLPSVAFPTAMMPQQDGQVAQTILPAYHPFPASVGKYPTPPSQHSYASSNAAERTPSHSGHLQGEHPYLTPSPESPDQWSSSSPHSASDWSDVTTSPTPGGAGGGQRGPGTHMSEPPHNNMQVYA

[6] = biological target: Pro-neuregulin-1, membrane-bound isoform (Homo sapiens) (UniProt Q02297); test: NRG1 binders on small-molecule microarrays, primary screen, psychiatric disease protein project, biochemical, small-molecule microarray, fluorescence 635/667 (AID 1075); settings: NRG1 binding, 635 nm fluorescence, higher = more signal;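 further: score combines 667 nm spot fluorescence with signal to noise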
Pro-neuregulin-1, membrane-bound isoform (Homo sapiens), sequence (Q02297 whole entry, looked up, the tested form may be a part, canonical isoform): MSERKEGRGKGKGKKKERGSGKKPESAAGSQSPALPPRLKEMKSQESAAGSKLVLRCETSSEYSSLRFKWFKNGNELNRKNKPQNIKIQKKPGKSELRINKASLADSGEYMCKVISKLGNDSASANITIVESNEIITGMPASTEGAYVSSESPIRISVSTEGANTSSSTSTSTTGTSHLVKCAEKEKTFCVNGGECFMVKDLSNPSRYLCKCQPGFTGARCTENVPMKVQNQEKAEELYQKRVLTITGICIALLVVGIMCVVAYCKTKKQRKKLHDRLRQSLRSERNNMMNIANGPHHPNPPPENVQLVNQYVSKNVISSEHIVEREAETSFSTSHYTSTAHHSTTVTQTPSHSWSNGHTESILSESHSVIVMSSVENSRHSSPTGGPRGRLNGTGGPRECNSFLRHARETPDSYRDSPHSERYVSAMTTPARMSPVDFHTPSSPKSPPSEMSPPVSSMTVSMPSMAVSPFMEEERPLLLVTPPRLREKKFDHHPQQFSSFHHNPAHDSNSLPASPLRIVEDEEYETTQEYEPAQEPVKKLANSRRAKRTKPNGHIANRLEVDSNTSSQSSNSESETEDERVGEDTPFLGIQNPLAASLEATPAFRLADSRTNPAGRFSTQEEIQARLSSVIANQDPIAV

[7] = system: Neuregulin-1 EGF-like domain; test: binders of neuregulin-1 EGF-like domain, primary screen, biochemical, small-molecule microarray, 635 nm fluorescence (AID 1081); settings: small-molecule microarray binding, higher = more signal;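 further: binding of the protein to compounds printed on small-molecule microarray slides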
[8] = FRG1 promoter luciferase signal modulators, primary screen, FRG1 inhibition for FSHD, cell-based, C2C12 myotubes, firefly/Renilla luciferase, luminescence (AID 1084); settings: higher = more signal, called active from +8 up or from −8 down
[9] = binders of probe aFST on microarray, primary screen, stem cell growth factor project, biochemical, small-molecule microarray, fluorescence 635/667 (AID 1086); settings: higher = more signal;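 further: score merges 667 nm fluorescence with signal-to-noise of each printed compound spot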
[10] = binders of probe aHhip on microarray, primary screen, stem cell growth factor project, biochemical, small-molecule microarray, fluorescence 635/667 (AID 1087); settings: higher = more signal;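 further: score merges spot fluorescence at 667nm with spot signal to noise ratio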
[11] = system: PRMT1 (protein arginine N-methyltransferase 1); test: PRMT1 binders on small-molecule microarrays, primary screen, biochemical, small-molecule microarray, 635 nm fluorescence (AID 1088); settings: small-molecule microarray binding, higher = more signal;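 further: binding of Prmt1 protein to compounds spotted on small-molecule microarray slides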
[12] = yeast growth modulation, basal conditions, primary screen, YJM789 clinical isolate, OD600, 24 h (AID 1089);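 further: growth of clinical yeast isolate S. cerevisiae YJM 789 seeded 1000 cells per well; test concentration not given here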; settings: S. cerevisiae YJM789 growth, higher = more signal, called active from +8 up or from −8 down
[13] = fission yeast growth modulation, primary screen, strain 972, OD600, 24 h, no modulator (AID 1090);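 further: basal condition with compound alone and no growth modifier present; test concentration not given here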; settings: S. pombe 972 growth, higher = more signal, called active from +8 up or from −8 down
[14] = S. cerevisiae growth modulation with rapamycin, primary screen, strain BY4716, OD600, 96 h (AID 1091); settings: higher = more signal, called active from +8 up or from −8 down; further: test concentration not given here
[15] = biological target: Torsin-1A-interacting protein 2 (Homo sapiens) (UniProt Q8NFQ8); test: LULL1 binders on small-molecule microarray, primary screen, cell lysate, human LULL1 lysate, 635/667 nm fluorescence (AID 1092); settings: hLULL1 lysate binding, 635 nm fluorescence, higher = more signal;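 further: probe is lysate of COS7 cells overexpressing human LULL1; score merges per-feature 667 nm fluorescence with signal-to-noise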
Torsin-1A-interacting protein 2 (Homo sapiens), sequence (Q8NFQ8 whole entry, looked up): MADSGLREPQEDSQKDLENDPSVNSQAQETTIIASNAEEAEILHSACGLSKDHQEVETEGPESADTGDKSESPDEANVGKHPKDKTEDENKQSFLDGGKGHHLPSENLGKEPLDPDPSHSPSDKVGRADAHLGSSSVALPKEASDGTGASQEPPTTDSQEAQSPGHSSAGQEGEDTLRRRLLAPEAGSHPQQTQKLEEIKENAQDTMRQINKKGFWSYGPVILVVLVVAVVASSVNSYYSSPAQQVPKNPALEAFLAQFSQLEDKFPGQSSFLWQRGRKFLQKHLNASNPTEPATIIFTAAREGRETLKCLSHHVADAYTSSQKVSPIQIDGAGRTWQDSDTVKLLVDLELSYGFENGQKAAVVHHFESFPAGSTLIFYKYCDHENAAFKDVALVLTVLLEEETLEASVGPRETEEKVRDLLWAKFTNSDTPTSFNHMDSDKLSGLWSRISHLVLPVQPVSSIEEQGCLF

[16] = E. coli growth modulation, two-sided OD650, primary screen, E. coli filamentation project, strain DRC41, 24 h (AID 1093); settings: OD650, 24 h, higher = more signal, called active from +8 up or from −8 down;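 further: MC1000 strain lacking acrAB efflux and sulA so SOS filamentation is blocked; test concentration not given here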
[17] = small-molecule microarray binders of probe aLefty2, primary screen, biochemical, biotinylated probe, 635/667 nm fluorescence (AID 1094); settings: higher = more signal;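 further: score merges spot fluorescence near 667 nm with spot signal-to-noise ratio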
[18] = system: Noggin (protein binding on small-molecule microarray); test: Noggin binders on small-molecule microarray, primary screen, biochemical, 635/667 nm fluorescence (AID 1095); settings: 635 nm fluorescence, higher = more signal;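 further: score merges 667 nm feature fluorescence with signal to noise over triplicate slides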
[19] = biological target: Neurogenic locus notch homolog protein 3 (Homo sapiens) (UniProt Q9UM47); test: NOTCH3 binders on small-molecule microarray, primary screen, biochemical, 635/667 nm fluorescence (AID 1096); settings: NOTCH3 binding, 635 nm fluorescence, higher = more signal
[20] = small-molecule microarray binders of probe aEGFR, primary screen, biochemical, biotinylated probe, 635/667 nm fluorescence (AID 1097); settings: higher = more signal;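 further: probe is a biotinylated anti-EGFR antibody binding compounds printed on slides; score combines fluorescence near 667 nm and signal to noise of each spot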

SMILES	composite z-score [1]	composite z-score [2]	composite z-score [3]	composite z-score [4]	composite z-score [5]	composite z-score [6]	composite z-score [7]	z-score [8]	composite z-score [9]	composite z-score [10]	composite z-score [11]	z-score [12]	z-score [13]	z-score [14]	composite z-score [15]	z-score [16]	composite z-score [17]	composite z-score [18]	composite z-score [19]	composite z-score [20]
COCCCNC(=O)[C@@]1(Sc2ccc(C)cc2)CC(=O)N(Cc2ccccc2)[C@@H]1c1ccc(CO)cc1	0.178	0.685	0.0431	0.738	-0.774	0.505	-0.233	-1.53 (inactive)	-0.217	0.0347	0.983	-0.0867 (inactive)	0.163 (inactive)	-0.455 (inactive)	2.66	-0.0977 (inactive)	-0.27	-0.408	-0.0703	0.03
CCCCC(=C=CC[C@H](O)c1ccccc1OCCO)C[C@H](O)c1cc(Cl)cc(Cl)c1O	-0.114	-0.257	-0.0628	0.583	0.151	0.371	1.1	-2.37 (inactive)	0.0025	-0.226	1.1	0.906 (inactive)	-1.33 (inactive)	0.32 (inactive)	1.3	-0.144 (inactive)	-0.118	0.453	0.224	-0.163
C=CCOC(=O)[C@@H]1[C@H]2C(=O)O[C@H](c3ccccc3)[C@H](c3ccccc3)N2[C@H](c2ccc(OCCOC(=O)[C@H]3C[C@H]4C(=O)N[C@@H](Cc5ccccc5)C(=O)N4[C@H]3c3ccc(O)cc3)cc2)[C@@]12C(=O)Nc1ccc(I)cc12	-0.248	1.33	-0.0939	0.459	1.11	0.846	1.3	1.16 (inactive)	0.248	-0.0994	1.54	2.61 (inactive)	-1.76 (inactive)	0.88 (inactive)	1.83	-1.96 (inactive)	-0.0879	0.906	1.09	0.128
[N-]=[N+]=NCc1ccccc1C[C@@]1(C(=O)NCc2ccccc2)N=C(c2ccc(OCCCO)cc2)O[C@@H]1c1ccccc1CN=[N+]=[N-]	0.705	0.425	0.107	0.809	0.933	0.926	1.05	-1.95 (inactive)	0.803	0.553	1.57	-1.34 (inactive)	0.0392 (inactive)	36 (active)	3.25	1.16 (inactive)	0.395	0.234	0.756	0.0157
Cc1ccc(S[C@]2(C(=O)NCCCN(C)C)CC(=O)N(Cc3ccccc3)[C@@H]2c2ccc(CO)cc2)cc1	1.15	-0.533	-0.145	-0.193	-1.24	-0.234	-1.11	-1.76 (inactive)	-0.101	-0.409	1.25	-0.933 (inactive)	-1.18 (inactive)	-1.03 (inactive)	2.01	-0.0465 (inactive)	0.555	-0.511	-0.631	-0.152
C#C[C@H](O[Si](C#CCCCCCC)(C(C)C)C(C)C)c1ccccc1	-0.441	-0.0593	-0.0994	0.323	-0.55	-0.204	0.0885	0.0077 (inactive)	-0.748	-0.217	0.631	0.0821 (inactive)	0.384 (inactive)	-0.653 (inactive)	0.432	0.411 (inactive)	-0.114	0.186	0.13	-0.171
